# Test results reported in PubChem BioAssay (Tox21).
# Unmarked numbers belong to inactive results. Inconclusive results are not listed. Entries that show only a call come without a potency. Active and inactive are the calls of the source. Unless noted, calls follow the shape of the dose curve; as a rule, active = well fitted curve in the direction sought with a large enough effect in the repeat runs; inconclusive = weak or mixed curves; inactive = no such curve, though single readings can be large; an effect the other way counts as inactive or inconclusive.
# How the values were obtained:
# [1] = qHTS assay to identify small molecule agonists of the estrogen receptor alpha (ER-alpha) signaling pathway in the presence of an antagonist - cell viability counter screen (AID 1259386);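 also: cells exposed to compounds for 22 h at 37 °C before the viability read; nearly all actives have a fitted effect of over 30% in size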; also: potency is read from the fitted curve at half-maximal effect; as to activity change, negative = cytotoxicity: series mostly up to about 92 µM
# Procedure, shortened: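 VM7Luc4E2 cells (endogenous full-length ER-alpha, 4×ERE-luciferase) were held 5 days in phenol red-free medium with 10% charcoal-stripped FBS, plated, then given 10.0nM ICI-182,780 and compounds at 15 concentrations for 22hr at 37C; viability read by CellTiter-Fluor fluorescence.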
# [2] = target: Progesterone receptor (Homo sapiens) (UniProt P06401); experiment: qHTS assay to identify small molecule agonists of the progesterone receptor (PR) signaling pathway (AID 1346784; calls by dose curve; also: nearly all actives have a fitted effect of over 30% in size)
# Procedure, shortened: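 PR-UAS-bla HEK 293T cells carrying a UAS-driven beta-lactamase reporter were seeded in medium with 2% charcoal-stripped FBS, preincubated 6 hr at 37C, then exposed to compounds in DMSO for 16 hr; agonism was read by LiveBLAzer B/G FRET fluorescence.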
# [3] = target: Progesterone receptor (Homo sapiens) (UniProt P06401); experiment: qHTS assay to identify small molecule antagonists of the progesterone receptor (PR) signaling pathway (AID 1346795; active = well fitted inhibition curve with a large enough effect in the signal ratio in the repeat runs, not every such curve was filed as active; the % refers to the signal ratio; also: potency is read from the fitted curve at half-maximal effect)
# Procedure, shortened: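 PR-UAS-bla HEK293T cells carrying a UAS-driven beta-lactamase reporter were plated in medium with 2% charcoal-stripped FBS and rested 6 hr at 37C. Compounds were added with 1 nM R5020 (final) for 16 hr, then FRET substrate loaded 2 hr at room temperature.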
# [4] = qHTS assay to identify small molecule antagonists of the progesterone receptor (PR) signaling pathway - cell viability counter screen (AID 1346798); also: nearly all actives have a fitted effect of over 50% in size; also: potency is read from the fitted curve at half-maximal effect; as to activity change, negative = cytotoxicity: series mostly up to about 92 µM
# Procedure, shortened: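 PR-UAS-bla HEK293T cells in medium with 2% charcoal-stripped FBS were treated with compounds plus R5020 for 16 hr at 37C. Cell viability was then read by CellTiter-Glo luminescence after 30 min at room temperature in the same wells.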
# [5] = qHTS assay to identify small molecule agonists of the progesterone receptor (PR) signaling pathway - cell viability counter screen (AID 1346799; calls by dose curve; also: nearly all actives have a fitted effect of over 45% in size)
# Procedure, shortened: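 PR-UAS-bla HEK293T cells, 3,000 per well in medium with 2% charcoal-stripped FBS, were preincubated 6 hr at 37C, then exposed to compounds for 16 hr; viability was read as CellTiter-Glo luminescence after 30 min at room temperature.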
# [6] = qHTS assay to identify small molecule agonists of the TGF-beta/Smad signaling pathway - cell viability counter screen (AID 1346829); also: top concentration of the series differs between compounds; nearly all actives have a fitted effect of over 45% in size
# Procedure, shortened: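 Same-well cytotoxicity: CellTiter-Glo added after the 2 hr room-temperature beta-lactamase substrate step, luminescence measured 30 min later; cells had 5 hr of compound at 37 C.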
# [7] = qHTS assay to identify small molecule agonists of the TGF-beta/Smad signaling pathway (AID 1346859; active = well fitted activation curve with a large enough effect in the signal ratio in the repeat runs, not every such curve was filed as active; the % refers to the signal ratio; also: series mostly up to about 77 µM)
# Procedure, shortened: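 HEK 293T cells stably carrying a beta-lactamase reporter driven by the Smad binding element were seeded overnight, exposed to DMSO-dissolved compounds for 5 hr at 37 C, 5% CO2, then loaded with FRET substrate for 2 hr at room temperature.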
# [8] = target: Thyrotropin-releasing hormone receptor (Homo sapiens) (UniProt P34981); experiment: qHTS assay to identify small molecule antagonists of the thyrotropin-releasing hormone receptor (TRHR) signaling pathway (AID 1346877; active = well fitted inhibition curve with a large enough effect in the repeat runs, not every such curve was filed as active; also: series mostly up to about 51 µM)
# Procedure, shortened: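 TRHR-expressing HEK293 cells were seeded, cultured 18 h at 37 °C, then loaded with calcium dye for 2 h. Compounds were pre-incubated 5 min at room temperature before 1 nM TRH (final) was added, and kinetic fluorescence was recorded for 3 min.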
# [9] = target: Thyrotropin-releasing hormone receptor (Homo sapiens) (UniProt P34981); experiment: qHTS assay to identify small molecule agonists of the thyrotropin-releasing hormone receptor (TRHR) signaling pathway (AID 1346891; calls by dose curve; also: series mostly up to about 58 µM)
# Procedure, shortened: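 TRHR-expressing HEK293 cells were plated 18 h at 37 °C/5% CO2, loaded with calcium dye 2 h at 37 °C, then given compound in DMSO; fluorescence was read kinetically for 3 min at 1 s intervals.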
# [10] = qHTS assay to identify small molecule antagonists of the TGF-beta/Smad signaling pathway - cell viability counter screen (AID 1346824); also: nearly all actives have a fitted effect of over 50% in size
# Procedure, shortened: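 Cytotoxicity counter-screen run in the same wells as the beta-lactamase Smad reporter read: CellTiter-Glo luminescence after 30 min at room temperature. HEK 293T SBE-bla cells had 5 hr compound exposure at 37 C with TGF-beta1 (0.25 ng/mL stock).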
# Thyrotropin-releasing hormone receptor (Homo sapiens), sequence (P34981 whole entry, looked up): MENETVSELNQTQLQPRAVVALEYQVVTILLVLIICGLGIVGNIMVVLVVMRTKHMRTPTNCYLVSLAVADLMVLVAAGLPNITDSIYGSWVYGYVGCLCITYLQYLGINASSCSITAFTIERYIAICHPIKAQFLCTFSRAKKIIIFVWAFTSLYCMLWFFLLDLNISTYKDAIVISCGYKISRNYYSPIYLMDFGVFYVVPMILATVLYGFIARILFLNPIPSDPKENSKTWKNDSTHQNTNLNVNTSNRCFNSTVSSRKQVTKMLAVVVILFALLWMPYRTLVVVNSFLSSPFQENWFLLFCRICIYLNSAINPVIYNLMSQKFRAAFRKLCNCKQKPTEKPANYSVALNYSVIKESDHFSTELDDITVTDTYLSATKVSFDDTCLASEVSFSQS
# Progesterone receptor (Homo sapiens), sequence (P06401 whole entry, looked up): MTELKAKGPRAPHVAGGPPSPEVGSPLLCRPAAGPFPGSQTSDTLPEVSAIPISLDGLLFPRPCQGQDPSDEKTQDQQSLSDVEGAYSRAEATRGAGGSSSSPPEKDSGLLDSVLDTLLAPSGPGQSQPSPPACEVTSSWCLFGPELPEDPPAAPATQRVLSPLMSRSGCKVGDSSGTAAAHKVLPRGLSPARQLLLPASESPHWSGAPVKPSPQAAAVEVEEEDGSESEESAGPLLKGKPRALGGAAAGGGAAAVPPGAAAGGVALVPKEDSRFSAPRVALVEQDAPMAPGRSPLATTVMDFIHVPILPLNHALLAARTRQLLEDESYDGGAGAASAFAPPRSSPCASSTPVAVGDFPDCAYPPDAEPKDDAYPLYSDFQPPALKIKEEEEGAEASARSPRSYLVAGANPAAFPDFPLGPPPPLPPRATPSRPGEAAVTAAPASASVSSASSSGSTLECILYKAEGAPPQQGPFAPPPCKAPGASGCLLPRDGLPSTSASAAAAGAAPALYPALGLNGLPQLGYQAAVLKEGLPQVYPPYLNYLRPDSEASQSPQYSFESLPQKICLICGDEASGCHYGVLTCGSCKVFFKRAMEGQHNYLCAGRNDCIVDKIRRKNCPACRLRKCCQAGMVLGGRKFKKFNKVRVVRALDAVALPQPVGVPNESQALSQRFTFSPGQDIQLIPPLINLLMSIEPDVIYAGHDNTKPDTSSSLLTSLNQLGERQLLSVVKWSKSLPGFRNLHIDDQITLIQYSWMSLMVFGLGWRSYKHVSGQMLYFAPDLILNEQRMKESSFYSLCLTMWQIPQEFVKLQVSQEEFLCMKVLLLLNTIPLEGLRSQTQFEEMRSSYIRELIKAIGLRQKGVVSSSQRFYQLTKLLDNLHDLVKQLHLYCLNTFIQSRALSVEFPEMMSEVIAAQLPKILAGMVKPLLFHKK
smiles,measurement,setting,value
C/C(=C(\CCOP(=O)(O)O)SC(=O)c1ccccc1)N(C=O)Cc1cnc(C)nc1N,"activity change, negative = cytotoxicity",[1],1.33% [at 8.39 µM]
same,activation,[2],-0.857% [at 8.39 µM]
same,"activity change, negative = inhibition",[3],5.03% [at 8.39 µM]
same,"activity change, negative = cytotoxicity",[4],9.64% [at 8.39 µM]
same,"activity change, negative = cytotoxicity",[5],-10.4% [at 8.39 µM]
same,"activity change, negative = cytotoxicity",[6],0.402% [at 6.97 µM]
same,activation,[7],2.27% [at 6.97 µM]
same,"activity, negative = inhibition",[8],-3.24% [at 4.65 µM]
same,activation,[9],-0.266% [at 5.23 µM]
OC(C#CCN1CCCC1)(c1ccccc1)c1ccccc1,Potency,[1],inactive
same,Potency,[2],inactive
same,Potency,[3],inactive
same,Potency,[4],inactive
same,Potency,[5],inactive
same,outcome,[6],inactive
same,Potency,[7],inactive
same,outcome,[8],inactive
same,Potency,[9],inactive
Nc1ccc(N)c2c1C(=O)c1ccccc1C2=O,Potency,[1],9.69 µM (active)
same,Potency,[2],inactive
same,Potency,[3],inactive
same,Potency,[4],27.3 µM (active)
same,Potency,[10],inactive
same,outcome,[6],inactive
same,Potency,[7],inactive
same,outcome,[8],inactive
same,Potency,[9],inactive
C=CCOC(=O)CCC1CCCCC1,Potency,[1],inactive
same,Potency,[2],inactive
same,Potency,[3],inactive
same,Potency,[4],inactive
same,Potency,[10],inactive
same,outcome,[6],inactive
same,Potency,[7],inactive
same,outcome,[8],inactive
same,Potency,[9],inactive
Cc1cccc(C)c1NC(=O)CN(CC(=O)O)CC(=O)O,Potency,[1],inactive
same,Potency,[2],inactive
same,Potency,[3],inactive
same,Potency,[4],inactive
same,Potency,[10],inactive
same,outcome,[6],inactive
same,Potency,[7],inactive
same,outcome,[8],inactive
same,Potency,[9],inactive
c1cc(CCCc2ccncc2)ccn1,Potency,[1],inactive
same,Potency,[2],inactive
same,Potency,[3],54.5 µM (active)
same,Potency,[4],inactive
same,Potency,[10],inactive
same,outcome,[6],inactive
same,outcome,[8],inactive
same,Potency,[9],inactive
COc1cc2nc(Cl)nc(N)c2cc1OC,Potency,[1],inactive
same,Potency,[2],inactive
same,Potency,[3],inactive
same,Potency,[4],inactive
same,Potency,[10],inactive
same,outcome,[6],inactive
same,Potency,[7],inactive
same,outcome,[8],inactive
same,Potency,[9],inactive
COc1cccc(N(C)C(=S)Oc2ccc3c(c2)CCCC3)n1,Potency,[1],inactive
same,Potency,[2],inactive
same,Potency,[3],18.8 µM (active)
same,Potency,[4],inactive
same,Potency,[5],inactive
same,Potency,[10],inactive
same,outcome,[6],inactive
same,outcome,[8],inactive
same,Potency,[9],inactive
Cc1ccccc1S(=O)(=O)O,Potency,[1],inactive
same,Potency,[2],inactive
same,Potency,[3],inactive
same,Potency,[4],inactive
same,Potency,[5],inactive
same,outcome,[6],inactive
same,Potency,[7],inactive
same,outcome,[8],inactive
same,Potency,[9],inactive
CCN(CC)c1ccc(C(=C2C=CC(=[N+](CC)CC)C=C2)c2cc(S(=O)(=O)O)ccc2S(=O)(=O)[O-])cc1,Potency,[1],23.7 µM (active)
same,Potency,[2],inactive
same,Potency,[3],inactive
same,Potency,[4],inactive
same,Potency,[5],inactive
same,outcome,[8],inactive
same,Potency,[9],inactive
NCc1ccccc1Sc1ccccc1CO,Potency,[1],inactive
same,Potency,[2],inactive
same,Potency,[3],inactive
same,Potency,[4],inactive
same,Potency,[10],inactive
same,outcome,[6],inactive
same,Potency,[7],inactive
same,outcome,[8],inactive
same,Potency,[9],inactive
CCOCC(O)COc1ccc(NC(=O)CC[S+](C)C)cc1 (stereo not given),Potency,[1],inactive
same,Potency,[2],inactive
same,Potency,[3],inactive
same,Potency,[4],inactive
same,Potency,[10],inactive
same,outcome,[6],inactive
same,Potency,[7],inactive
same,outcome,[8],inactive
same,Potency,[9],inactive
